The values below come from PubChem BioAssay (Tox21).

Several values for one entry are separate records, joined by “and”; a condition that tells them apart may be missing. Equal entries are not always repeated. Records with an inconclusive call do not appear. Some compounds were tested as several samples or in several runs, with calls that do not always agree. Activity calls are given as the source filed them. Unless noted, the call rests on the fitted dose curve; in most records, active means well fitted curve in the direction sought with a large enough effect in the repeat runs; inconclusive means weak or mixed curves; inactive means no such curve, though single readings can be large; an effect the other way counts as inactive or inconclusive.

Test [1] in a line: qHTS assay to identify small molecule antagonists of the estrogen related receptor (ERR) signaling pathway from Tox21 library - cell viability counter screen (AID 1224834). Further: nearly all actives have a fitted effect of over 30% in size. Further: potency means the concentration at half of the fitted maximal effect. The procedure, abridged: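 In this quantitative HTS format, ERR cells receive compounds in DMSO and are incubated for 17.5 h at 37 C. Live-cell protease activity is then detected with CellTiter-Fluor.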
In general terms: In qHTS, concentration-response curves come from the screen itself.

The target in test [2] is Luciferin 4-monooxygenase (Photinus pyralis) (UniProt P08659). Nature of the test: qHTS assay to identify small molecule inhibitors of firefly luciferase (AID 1224835). Further: nearly all actives have a fitted effect of over 25% in size. Further: potency means the concentration at half of the fitted maximal effect. The procedure, abridged:
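Biochemical qHTS: compounds run as interplate titrations against purified firefly enzyme, with D-luciferin and ATP each at its KM concentration. Light output recorded by CCD imaging.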

Test [3] can be described thus: qHTS assay to identify small molecule agonists of the constitutive androstane receptor (CAR) signaling pathway - cell viability counter screen (AID 1224836). Further: nearly all actives have a fitted effect of over 45% in size. The procedure, abridged:
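HepG2 cells stably carrying hCAR and a CYP2B6-2.2kb reporter were plated 4 h, then given compounds at 15 concentrations plus PK11195 (final 0.75 uM). After 23 h at 37 C, viability was read by CellTiter-Fluor fluorescence.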

Test [4] in a line: qHTS assay to identify small molecule antagonists of the constitutive androstane receptor (CAR) signaling pathway - cell viability counter screen (AID 1224837). Further: nearly all actives have a fitted effect of over 45% in size. The procedure, abridged:
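In quantitative HTS format, compounds at 15 concentrations were applied to HepG2 cells double-transfected with hCAR and CYP2B6-2.2kb under 50 nM CITCO stimulation; live-cell protease activity was read after 23 hr via CellTiter-Fluor.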

Test [5] can be described thus: qHTS assay to identify small molecule antagonists of the estrogen related receptor signaling pathway with the pleiotropic PPARgamma coactivator (PGC) from Tox21 10K library - cell viability counter screen (AID 1224840; active means well fitted cell-killing curve with a large enough effect in the repeat runs, not every such curve was filed as active; further: nearly all actives have a fitted effect of over 40% in size). The procedure, abridged: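 Viability counter screen, PGC/ERR cells: 17.5 h compound exposure at 37 C, CellTiter-Fluor fluorescence endpoint.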
The target in test [6] is Thyrotropin receptor (Homo sapiens) (UniProt P16473). Nature of the test: qHTS assay to identify small molecule agonists of the thyroid stimulating hormone receptor (TSHR) signaling pathway (AID 1224843; calls by dose curve; further: nearly all actives have a fitted effect of over 45% in size; further: potency means the concentration at half of the fitted maximal effect). An outline of the steps: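 Agonist-mode screen: TSHR HEK293 cells received test chemicals for half an hour at room temperature, then HTRF cAMP detection reagents for one hour prior to fluorescence measurement. Each chemical ran as a 15-concentration series, triplicated.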
Chain of Thyrotropin receptor (Homo sapiens) (P16473 whole entry, looked up): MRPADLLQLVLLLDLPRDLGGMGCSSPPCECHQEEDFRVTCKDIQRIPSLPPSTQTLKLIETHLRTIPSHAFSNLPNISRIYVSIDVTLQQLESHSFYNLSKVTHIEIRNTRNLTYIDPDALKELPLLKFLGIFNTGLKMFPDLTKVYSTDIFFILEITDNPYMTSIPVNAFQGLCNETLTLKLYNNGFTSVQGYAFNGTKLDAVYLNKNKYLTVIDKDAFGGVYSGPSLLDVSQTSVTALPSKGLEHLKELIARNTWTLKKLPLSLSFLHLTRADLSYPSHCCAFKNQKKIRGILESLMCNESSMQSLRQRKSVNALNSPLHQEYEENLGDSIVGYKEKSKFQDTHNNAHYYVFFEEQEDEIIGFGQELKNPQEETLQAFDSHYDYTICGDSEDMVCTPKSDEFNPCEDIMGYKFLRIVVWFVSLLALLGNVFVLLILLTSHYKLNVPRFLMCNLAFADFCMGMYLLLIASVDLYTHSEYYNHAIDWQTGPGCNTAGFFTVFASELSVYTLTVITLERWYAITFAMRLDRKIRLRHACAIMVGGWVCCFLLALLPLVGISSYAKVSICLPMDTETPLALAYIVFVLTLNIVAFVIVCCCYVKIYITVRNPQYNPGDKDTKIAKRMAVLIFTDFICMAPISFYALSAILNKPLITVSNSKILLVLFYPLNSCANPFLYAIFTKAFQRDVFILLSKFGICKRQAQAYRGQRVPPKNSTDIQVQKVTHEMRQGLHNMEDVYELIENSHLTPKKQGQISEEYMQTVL

A short description of test [7]: qHTS assay to identify small molecule agonists of the hypoxia (HIF-1) signaling pathway - cell viability counter screen (AID 1224844; calls by dose curve; further: nearly all actives have a fitted effect of over 50% in size; further: potency means the concentration at half of the fitted maximal effect). An outline of the steps:
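Same wells as the HIF-1 reporter screen; ME-180 cells carrying HRE-bla, 17 hr treatment at 37C; CellTiter-Glo luminescence read after 30 min at room temperature.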

Test [8] is described as follows: qHTS assay to identify small molecule agonists of H2AX (AID 1224845; active means well fitted activation curve with a large enough effect in the signal ratio in the repeat runs, not every such curve was filed as active; the % refers to the signal ratio). An outline of the steps:
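Wild-type CHO-K1 cells, plated overnight, exposed 3hr at 37C to 15 concentrations (0.76% DMSO final). Lysed, then HTRF anti-pH2AX (S139) cryptate and anti-H2AX-d2 antibodies, 24 hr room temperature; 665/620 nm emission read.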

Test [9] in a line: qHTS assay to identify small molecule agonists of the hypoxia (HIF-1) signaling pathway (AID 1224846; active means well fitted activation curve with a large enough effect in the signal ratio in the repeat runs, not every such curve was filed as active; the % refers to the signal ratio). The procedure, abridged: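 In ME-180 cells bearing an HRE-bla construct, 17 h treatment with DMSO-dissolved compounds at 37C was followed by CCF4-AM loading to quantify reporter induction.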
A short description of test [10]: qHTS RealTime-Glo MT Cell Viability Assay in HepG2 cells - 24 hour (AID 1224867). Further: nearly all actives have a fitted effect of over 50% in size. The procedure, abridged: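 qHTS, HepG2, 600 cells/well, RealTime-Glo (NanoLuc + prosubstrate) added with cells; 5 h preincubation; DMSO compound addition; 37 C; luminescence at 0/8/16/24/32/40 h.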
The nature of test [11]: qHTS RealTime-Glo MT Cell Viability Assay in HEK293 cells - 32 hour (AID 1224868). Further: nearly all actives have a fitted effect of over 50% in size. Further: potency means the concentration at half of the fitted maximal effect. The procedure, abridged:
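Assay medium contained NanoLuc luciferase plus cell-permeant prosubstrate, added with HEK293 cells at 600 cells/well. After 5 h at 37 C/5% CO2 compounds were added; plates stayed at 37 C for 40 h with serial luminescence reads.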

Test [12] can be described thus: A CellTox Green Cytotoxicity Assay to monitor cytotoxicity in HEK293 cells - 0 hour (AID 1224869). Further: nearly all actives have a fitted effect of over 50% in size. An outline of the steps: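 Homogeneous no-lysis format: HEK293 cell suspension mixed with CellTox Green reagent, seeded, incubated 5 h at 37 C/5% CO2, then dosed by pintool with compound in DMSO.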
The target of test [13] is Nuclear receptor subfamily 1 group I member 3 (Homo sapiens) (UniProt Q14994). Kind of test: qHTS assay to identify small molecule antagonists of the constitutive androstane receptor (CAR) signaling pathway (AID 1224838). Further: nearly all actives have a fitted effect of over 40% in size. Further: potency means the concentration at half of the fitted maximal effect. An outline of the steps:
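CITCO-stimulated (50 nM final) HepG2 cells stably transfected with hCAR and CYP2B6-2.2kb luciferase were exposed to compounds at 15 concentrations for 24 h at 37 C/5% CO2. A luciferase reagent was added and luminescence recorded after 30 min.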

For test [14] the target is unchanged. Kind of test: qHTS assay to identify small molecule agonists of the constitutive androstane receptor (CAR) signaling pathway (AID 1224839).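 Further: HepG2 cells stably carrying human CAR and a CYP2B6 luciferase reporter; nearly all actives have a fitted effect of over 15% in size.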 The procedure, abridged:
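HepG2 cells stably expressing hCAR and a CYP2B6-2.2kb luciferase reporter were treated with compounds at 15 concentrations plus 0.75 uM PK11195 (final) for 24 h at 37 C; luminescence was read after ONE-Glo addition.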

A short description of test [15]: qHTS assay to identify small molecule antagonists of the estrogen related receptor signaling pathway with the pleiotropic PPARgamma coactivator (PGC) from Tox21 10K library (AID 1224841; call rule not given here). The procedure, abridged: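 In the PGC/ERR line, DMSO solutions of test chemicals are pin-delivered to 2,000 cells/well six hours after dispensing. Following eighteen hours' incubation, One-Glo reagent is added and luminescence recorded.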

A short description of test [16]: qHTS assay to identify small molecule agonists of the estrogen related receptor signaling pathway with the pleiotropic PPARgamma coactivator (PGC) from Tox21 10K library (AID 1224842). Further: nearly all actives have a fitted effect of over 15% in size. The procedure, abridged:
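PGC/ERR reporter cell line, 2,000 cells per well, incubated 6 h at 37 C before 23 nL compound in DMSO was added. After 18 h at 37 C, One-Glo luminescence read following 30 min at room temperature.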

Test [17] can be described thus: qHTS assay to identify small molecule agonists of H2AX - cell viability counter screen (AID 1224847; calls by dose curve; further: top concentration of the series differs between compounds; nearly all actives have a fitted effect of over 30% in size). The procedure, abridged:
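Wild-type CHO-K1 cells (10% FBS medium) were plated overnight at 37C, exposed to compounds at 15 concentrations for 3 hr at 37C (0.76% DMSO final), and viability was read as CellTiter-Glo luminescence after 30 min at room temperature.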

Test [18] is described as follows: qHTS assay to identify small molecule antagonists of the estrogen related receptor (ERR) signaling pathway from Tox21 library (AID 1224848). Further: nearly all actives have a fitted effect of over 50% in size. The procedure, abridged:
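Quantitative high-throughput format: ERR reporter cells (2,000/well) pre-incubated 6 h, treated 18 h at 37 C with compounds in DMSO alongside positive and negative controls, then read by ONE-Glo luminescence.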

Test [19] in a line: qHTS assay to identify small molecule agonists of the estrogen related receptor (ERR) signaling pathway from Tox21 library (AID 1224849; calls by dose curve; further: nearly all actives have a fitted effect of over 15% in size). As to conditions: ERR reporter cell line, ONE-Glo luciferase, 18 h. An outline of the steps:
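Reporter cells (ERR, NTP source) treated with Tox21 10K compounds 18 h, 37 C. Readout: ONE-Glo luminescence, 30 min RT.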
On the % scale 0 is the no-effect control and ±100 the full control effect.

Chain of Nuclear receptor subfamily 1 group I member 3 (Homo sapiens) (Q14994 whole entry, looked up): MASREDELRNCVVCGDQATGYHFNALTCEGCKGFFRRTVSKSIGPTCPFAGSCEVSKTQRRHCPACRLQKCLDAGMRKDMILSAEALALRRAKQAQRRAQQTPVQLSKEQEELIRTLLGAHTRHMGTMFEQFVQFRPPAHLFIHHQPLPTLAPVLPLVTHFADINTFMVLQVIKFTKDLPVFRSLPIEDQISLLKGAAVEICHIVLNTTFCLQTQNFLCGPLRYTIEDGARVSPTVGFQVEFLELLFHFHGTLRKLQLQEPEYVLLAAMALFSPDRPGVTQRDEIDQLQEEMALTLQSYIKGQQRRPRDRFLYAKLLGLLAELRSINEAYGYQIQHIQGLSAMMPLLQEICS
Chain of Luciferin 4-monooxygenase (Photinus pyralis) (P08659 whole entry, looked up): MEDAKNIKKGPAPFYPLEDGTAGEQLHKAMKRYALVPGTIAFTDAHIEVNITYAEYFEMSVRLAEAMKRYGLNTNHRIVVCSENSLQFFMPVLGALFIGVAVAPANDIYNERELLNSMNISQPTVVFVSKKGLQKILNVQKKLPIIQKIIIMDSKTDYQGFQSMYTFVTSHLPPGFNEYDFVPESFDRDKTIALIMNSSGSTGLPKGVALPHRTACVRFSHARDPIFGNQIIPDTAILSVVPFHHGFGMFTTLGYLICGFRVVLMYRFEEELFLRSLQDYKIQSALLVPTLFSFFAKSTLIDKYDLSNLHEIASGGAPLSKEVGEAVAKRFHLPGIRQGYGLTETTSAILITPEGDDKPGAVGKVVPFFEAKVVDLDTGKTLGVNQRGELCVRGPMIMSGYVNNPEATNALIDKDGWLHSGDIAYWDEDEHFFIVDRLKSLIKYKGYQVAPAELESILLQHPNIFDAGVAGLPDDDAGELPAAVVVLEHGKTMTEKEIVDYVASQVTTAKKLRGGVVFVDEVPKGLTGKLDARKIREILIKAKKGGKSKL

For the compound `O=C(Oc1ccccc1)c1ccc(O)cc1`, the Potency entry in [1], in test [3], in test [4], in test [5], in [6] and in test [7] was “inactive” each time. For the same compound, the Potency entry in [8], in test [10], in [11] and in test [12] was “inactive” each time. Besides, the Potency in [2] is 35.8 µM (active) and 35.6 µM (active). In test [9], the compound was called inactive.
For `O=C(c1cc(O)c(O)c(O)c1)c1ccc(O)c(O)c1O`, in test [1], the Potency was 54.3 µM (active) and 54.5 µM (active). The Potency entry in test [3], in [4], in test [13], in [14], in test [5] and in test [15] was “inactive” in each case. Besides, the Potency result in test [16], in test [7], in test [17], in [18], in [10] and in test [11] was “inactive” throughout. Besides, the Potency entry in [12] was “inactive”. In [9], the result was inactive. Further, the activity change, positive = activation was -6.33% (inactive) in [19] (at 42.5 µM (top of the series)); -10.5% (inactive) and -15.9% (inactive) in test [19] (at 92.4 µM (top of the series)).
In the case of `Nc1cc(-c2ccncc2)c[nH]c1=O`, the Potency result in test [1], in [2], in [3], in test [4], in test [5] and in [15] was “inactive” in each case. Moreover, the Potency result in test [16], in test [6], in [7], in [8], in test [17] and in test [18] was “inactive” each time. For the same compound, the Potency result in test [10], in test [11] and in [12] was “inactive” each time. Also, the activity change, positive = activation is -5.23% (inactive) in test [19] (at 42.5 µM (top of the series)) and -0.579% (inactive) in [19] (at 92.4 µM (top of the series)).
Turning to `CC1=CC[C@H]2C[C@@H]1C2(C)C`, the Potency result in test [1], in test [2], in [3], in test [4], in test [5] and in test [6] was “inactive” in each case. Also, the Potency result in test [7], in test [8], in [17], in test [10] and in test [12] was “inactive” each time. Further, the result in [9] was inactive.
As to `C=C1CC[C@H](O)CC1=C/C=C1\CCC[C@]2(C)[C@@H]([C@H](C)/C=C/[C@H](C)C(C)C)CC[C@@H]12`, the Potency result in test [2], in test [3], in test [4], in [5], in [10] and in test [12] was “inactive” each time. In addition, the Potency in test [6] was 21.5 µM (active) and 34.4 µM (active); in test [7], 43.3 µM (active) and 34.7 µM (active); in test [11], 48.5 µM (active) and 43.6 µM (active).
With `CC(C)n1c(/C=C/[C@@H](O)C[C@@H](O)CC(=O)O)c(-c2ccc(F)cc2)c2ccccc21`, the Potency result in test [1], in test [3], in test [4], in test [5], in test [7] and in test [8] was “inactive” in each case. Besides, the Potency result in [10], in test [11] and in test [12] was “inactive” throughout. Moreover, the call in test [9] was inactive.
For the compound `OCCOCCOCCOCCO`, the Potency entry in test [1], in [2], in test [3], in test [4], in test [5] and in test [6] was “inactive” each time. Besides, the Potency result in test [7], in test [8], in test [17], in [10] and in test [12] was “inactive” in each case. Also, the call in test [9] was inactive.
Consider `CCC(=O)O`, for which the Potency result in [1], in test [2], in [3], in test [4], in [5] and in [7] was “inactive” in each case. The Potency entry in test [8], in [10], in test [11] and in test [12] was “inactive” throughout. The compound was called inactive in test [9].
On to `S=c1nc[nH]c2nc[nH]c12`, for which the Potency result in test [2], in [3], in [14], in test [5], in test [6] and in test [7] was “inactive” each time. Besides, the Potency entry in [17], in [10] and in test [12] was “inactive” in each case. Also, in [13], the Potency is 1.5 µM (active) and 3.35 µM (active). Moreover, the result in test [9] was inactive.
On to `OCC#CCO`, for which the Potency entry in test [1], in test [2], in [3], in test [4], in [5] and in [6] was “inactive” throughout. Besides, the Potency result in [7], in test [8], in test [10], in test [11] and in [12] was “inactive” in each case. Besides, the call in test [9] was inactive.
With `C=C(C)C(=O)OCCCCCC`, the Potency result in [1], in test [2], in [3], in test [4], in [5] and in test [6] was “inactive” in each case. Moreover, the Potency entry in [7], in test [8], in [17], in test [10] and in test [12] was “inactive” throughout. In addition, the outcome in [9] was inactive.
Take `NCCc1ccc(O)c(O)c1`: in [1], the Potency was 54.6 µM (active) and inactive. The Potency entry in test [2], in [3], in test [5], in test [7], in test [17] and in [10] was “inactive” each time. Further, the Potency entry in test [11] and in test [12] was “inactive” each time.
In the case of `Cc1ccc(N)c(S(=O)(=O)O)c1`, the Potency result in [1], in test [2], in test [3], in test [4], in [5] and in test [6] was “inactive” each time. For the same compound, the Potency result in test [7], in [8], in [10] and in test [12] was “inactive” each time. Besides, in test [9], the call was inactive.
